Over roughly 33,000 sequences, “E-score (-0.5 to 0.5)” has its median near -0.015; the highest 2% begin near 0.3. This excerpt belongs to a sample that is enriched for the highest values.
The sequences below were run against T1, Abf1 (UniProt P14164) (assay: PBM E-score (8-mer binding enrichment) (E-score (-0.5 to 0.5)); higher = stronger / more preferred TF binding). Settings: protein concentration: 200 nM; construct: GST-full length.
T1 sequence: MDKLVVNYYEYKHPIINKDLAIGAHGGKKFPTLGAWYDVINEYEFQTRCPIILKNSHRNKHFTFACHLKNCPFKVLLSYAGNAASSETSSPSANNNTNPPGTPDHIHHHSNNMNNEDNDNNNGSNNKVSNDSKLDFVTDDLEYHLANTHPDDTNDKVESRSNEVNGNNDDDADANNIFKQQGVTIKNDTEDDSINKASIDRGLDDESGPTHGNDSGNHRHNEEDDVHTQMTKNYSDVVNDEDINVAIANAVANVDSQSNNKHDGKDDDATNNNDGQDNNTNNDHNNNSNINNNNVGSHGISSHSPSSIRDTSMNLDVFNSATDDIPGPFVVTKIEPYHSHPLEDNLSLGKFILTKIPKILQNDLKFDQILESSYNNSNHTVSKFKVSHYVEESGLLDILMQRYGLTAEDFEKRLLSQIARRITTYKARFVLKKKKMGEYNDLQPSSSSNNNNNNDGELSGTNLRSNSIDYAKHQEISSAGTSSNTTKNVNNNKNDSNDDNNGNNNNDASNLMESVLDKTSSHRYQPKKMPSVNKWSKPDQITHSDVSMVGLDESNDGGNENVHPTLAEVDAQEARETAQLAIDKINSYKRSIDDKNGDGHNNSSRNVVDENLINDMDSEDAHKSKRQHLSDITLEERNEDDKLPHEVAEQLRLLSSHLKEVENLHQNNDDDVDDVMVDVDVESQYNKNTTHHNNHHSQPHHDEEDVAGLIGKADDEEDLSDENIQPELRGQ
Method: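 Universal 'all 10-mer' protein binding microarrays (Agilent AMADID 015681) probed with GST-tagged S. cerevisiae TFs (full-length or DBD) made by in vitro transcription/translation (PURExpress), about 100-200 nM. Bound TF was detected with fluorescent anti-GST. Each ungapped 8-mer (which stands for itself and its reverse complement) is scored by the PBM enrichment score (E-score), a modified Wilcoxon-Mann-Whitney statistic from -0.5 to +0.5, computed with the Universal PBM Analysis Suite. Scale: above 0.35 generally sequence-specific binding.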

| Sequence | PBM E-score |
| --- | --- |
| GTTCCGGA | -0.0188 |
| AGTGACTC | 0.149 |
| ATAATTAT | 0.303 |
| GCGAAAGC | -0.15 |
| ACGTGACG | 0.201 |
| CACTAATA | 0.255 |
| ACGTCACT | 0.39 |
| CCAGCCAC | -0.0544 |
| CAGAAACA | -0.0715 |
| CTGTCTGC | -0.243 |
| GACGGCGA | 0.0475 |
| AGATTCCC | -0.0908 |
| ACGATGCG | 0.07 |
| ATTGATAA | 0.27 |
| CACGACGA | 0.263 |
| GCAAGCGC | -0.201 |
| GCCATAGC | -0.055 |
| ATGATAAC | 0.339 |
| CGCCGCCG | -0.223 |
| AGCGTCAA | -0.00287 |
| CTATGGGA | -0.0561 |
| CACAACGC | -0.174 |
| ACAACTTA | 0.0805 |
| GGAAGTGA | 0.329 |
| GGGCTCTA | -0.22 |

| Sequence | PBM E-score |
| --- | --- |
| CAGGGCCA | -0.227 |
| GAGATAAC | 0.138 |
| AATGATGC | 0.196 |
| AGTATCGC | 0.0404 |
| GCGACGAC | 0.098 |
| CACTGATA | -0.056 |
| ATTTCCGG | 0.0492 |
| CATGATGG | -0.191 |
| GAACGACA | 0.296 |
| ACGATCAT | 0.222 |
| ATTATGTA | 0.239 |
| ACTGACTC | -0.262 |
| CGTACAAG | 0.357 |
| ATAGTGAA | 0.0719 |
| TAATGAAA | 0.12 |
| GCATATCA | 0.319 |
| AGTGATTA | 0.351 |
| AACGAAAC | 0.101 |
| CGTTCGGC | 0.0205 |
| AGCACTGG | -0.168 |
| AAGATGAC | 0.313 |
| AACGACGC | 0.0599 |
| CAGAGGAA | -0.148 |
| CATACGAG | 0.171 |
| AGTGTTTG | -0.0678 |

| Sequence | PBM E-score |
| --- | --- |
| GTGACGAA | 0.315 |
| CTGACGAA | 0.239 |
| AAGAGGAA | -0.0719 |
| CTTACGAC | 0.103 |
| CTGTTTGC | 0.0145 |
| CGTACCAA | 0.353 |
| ACGATAAA | 0.352 |
| AATCACTA | 0.359 |
| ATCGTACG | 0.394 |
| ACCGTGCC | 0.0366 |
| CGTGACAA | 0.375 |
| ATATACGG | 0.339 |
| GAGATGAC | 0.141 |
| GCGTCGCA | -0.0267 |
| AGTTATAT | 0.16 |
| GAATGCCC | -0.0158 |
| GTGATACA | 0.311 |
| AATGATAG | 0.229 |
| GCCGTTTA | 0.102 |
| GAATGACA | 0.311 |
| ACTGATCT | 0.0694 |
| CCTACGAC | 0.288 |
| ACTCCTAC | 0.0623 |
| GGGAGGCA | -0.284 |
| ACACAAAC | 0.0247 |

| Sequence | PBM E-score |
| --- | --- |
| TCTACGAA | 0.301 |
| GGATATTA | 0.088 |
| AATGACAG | 0.16 |
| CTGACGAC | 0.228 |
| CGGTACAA | 0.211 |
| ATCGCGAG | 0.138 |
| AAAAATCC | -0.0226 |
| AGTGATCA | 0.416 |
| CCGCCGTA | 0.0615 |
| AACTTAGC | 0.0723 |
| AGTACATA | 0.0814 |
| CTCGTACA | 0.342 |
| ATTCTATC | 0.127 |
| ACCGTATA | 0.384 |
| CCCGAGCC | -0.299 |
| GGCGATCA | -0.0321 |
| AATCGTCC | 0.168 |
| CCCTCGGA | 0.00175 |
| AACGAAGA | 0.188 |
| GTCACTGA | 0.253 |
| GCGTGAGA | 0.168 |
| AGGACGAC | 0.12 |
| AATGTGCA | 0.0308 |
| TATATTAA | 0.167 |
| CTTCACGA | 0.2 |

| Sequence | PBM E-score |
| --- | --- |
| CTCTATAC | 0.116 |
| GGTGATAC | 0.186 |
| ATGACAAC | 0.343 |
| TGCGAAAA | 0.175 |
| GCTGTCAC | 0.197 |
| ACCGTCAT | 0.362 |
| CAGACCAA | -0.132 |
| GTATGACA | 0.176 |
| GATACGGA | 0.279 |
| CCCACGAC | 0.0916 |
| GTAAGCAA | 0.0905 |
| CTTTGCAC | 0.209 |
| ATTGTCAG | 0.141 |
| AAAGATCA | 0.164 |
| GCACGACA | 0.338 |
| AATGTTGC | 0.00562 |
| ATGAGCGC | 0.0585 |
| TCGTACGA | 0.455 |
| AACGATAG | 0.265 |
| TCAGGACA | 0.156 |
| TCTTGTAA | 0.0644 |
| GGACGTAC | -0.0265 |
| AAGATCAT | 0.289 |
| AATCGTGA | 0.175 |
| AGTGATCG | 0.239 |

| Sequence | PBM E-score |
| --- | --- |
| CATGATCC | 0.00859 |
| AGACTTTG | 0.0104 |
| CACCCGCA | -0.205 |
| AAATTCGG | 0.0545 |
| GAACAGTC | -0.0496 |
| ACTATGGA | -0.013 |
| AATGGTCC | -0.0212 |
| CCCAGAAC | -0.144 |
| AAATGGAG | 0.0525 |
| AAGTGGTC | -0.131 |
| GCTGATCA | 0.139 |
| CGCACGAA | 0.321 |
| CCTTAAGC | -0.123 |
| AAAACGAG | 0.0711 |
| TGTGACAA | 0.221 |
| TATACGGA | 0.164 |
| AGATGATA | 0.364 |
| TGATTCAA | 0.0649 |
| CTTCGTGA | 0.317 |
| GAGTGATA | 0.424 |
| CACGGGTC | -0.0483 |
| AAAGCCTT | -0.219 |
| CTTTATCA | 0.313 |
| CCTCGTAA | 0.131 |
| GTTGACGA | 0.21 |

| Sequence | PBM E-score |
| --- | --- |
| CCTCCCAC | -0.188 |
| GCACACAA | -0.00644 |
| ACGGACGA | 0.263 |
| CGTACTAC | 0.274 |
| TAATGATA | 0.348 |
| GACATCAC | 0.352 |
| GATATAAA | 0.22 |
| ACCCTAGG | -0.07 |
| ACATACTA | 0.109 |
| AATAGTGC | 0.0751 |
| TAGAGTGA | 0.248 |
| ACGAGCAT | 0.00886 |
| TCAAGAGA | 0.0894 |
| CTACGGCA | 0.291 |
| ACAGTGAT | 0.294 |
| ACGAACGA | 0.314 |
| GACGCCTC | -0.0456 |
| AGGCTCTG | -0.089 |
| GACACGGA | 0.167 |
| AAGGACCC | -0.134 |
| ATATACGC | 0.146 |
| TAGTGACA | 0.414 |

— the supplement of paper PMC3334620
